Read-out in assay [1]: TIMP metallopeptidase inhibitor 2 (TIMP2), TIMP2 (gene 7077)
Kind of assay: BSK_KF3CT_TIMP2: BioMAP Diversity Plus: KF3CT Assay for TIMP metallopeptidase inhibitor 2 (TIMP2) Biomarker Activity (AID 2283071). The settings on record: primary human keratinocytes with fibroblasts; actives raise or lower the signal. The method in brief:
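Chemicals were dosed onto human skin primary co-cultures of keratinocytes and foreskin fibroblasts, and TIMP-2 was measured by ELISA after 24 hours. Activity in either direction was fitted relative to DMSO.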

Read-out in assay [2]: Transforming growth factor beta 1 (TGFb1), TGFB1 (gene 7040)
Briefly: BSK_KF3CT_TGFb1: BioMAP Diversity Plus: KF3CT Assay for Transforming growth factor beta 1 (TGFb1) Biomarker Activity (AID 2283072). The settings on record: primary human keratinocytes with fibroblasts; actives raise or lower the signal. The method in brief: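 KF3CT co-culture (keratinocytes + fibroblasts), 24 h exposure → TGF-b1 ELISA → bidirectional fit, DMSO = baseline. Parallel SRB total-protein staining (0.1% SRB, 10% TCA fixation, 560 nm) for cytotoxicity.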

Read-out in assay [3]: C-C motif chemokine 2 (Homo sapiens) (UniProt P13500)
Kind of assay: BSK_KF3CT_MCP1: BioMAP Diversity Plus: KF3CT Assay for Monocyte Chemoattractant Protein 1 (MCP1/CCL2) Biomarker Activity (AID 2283073). The settings on record: primary human keratinocytes with fibroblasts; actives raise or lower the signal. The method in brief:
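Human keratinocyte–foreskin fibroblast co-culture; MCP-1 measured by ELISA 24 h after dosing. Bidirectional fit vs DMSO; cytotoxicity tracked by SRB total protein in parallel cultures.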

Read-out in assay [4]: Matrix Metallopeptidase 9 (MMP9), MMP9 (gene 4318)
Kind of assay: BSK_KF3CT_MMP9: BioMAP Diversity Plus: KF3CT Assay for Matrix Metallopeptidase 9 (MMP9) Biomarker Activity (AID 2283074).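 As to AC50: MMP9 protein level quantified by ELISA in the co-culture.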 The settings on record: primary human keratinocytes with fibroblasts; actives raise or lower the signal. The method in brief: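 Values come from bidirectional fitting relative to DMSO of MMP-9 levels, which were measured by ELISA. Measurements were taken 24 h after chemical dosing of a keratinocyte and foreskin fibroblast co-culture.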

Read-out in assay [5]: urokinase plasminogen activator (uPA), PLAU (gene 5328)
Kind of assay: BSK_KF3CT_uPA: BioMAP Diversity Plus: KF3CT Assay for urokinase plasminogen activator (uPA) Biomarker Activity (AID 2283075). The settings on record: primary human keratinocytes with fibroblasts; actives raise or lower the signal. The method in brief: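 Values derive from bidirectional fitting against DMSO controls. Keratinocyte/foreskin fibroblast co-cultures received chemical; 24 h later uPA was detected by ELISA, with SRB total-protein staining in parallel wells for overt cytotoxicity.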

Read-out in assay [6]: CD40, CD40 (gene 958)
Briefly: BSK_LPS_CD40: BioMAP Diversity Plus: LPS Assay for CD40 Biomarker Activity (AID 2283076). The settings on record: primary human HUVEC with PBMC; actives raise or lower the signal. The method in brief: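 HUVEC plus PBMC co-culture stimulated with LPS; CD40 quantified by ELISA 24 h after compound dosing. Fitting was bidirectional relative to DMSO. SRB staining of parallel cultures flagged overt cytotoxicity.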

Read-out in assay [7]: E-selectin (Homo sapiens) (UniProt P16581)
Kind of assay: BSK_LPS_Eselectin: BioMAP Diversity Plus: LPS Assay for Eselectin Biomarker Activity (AID 2283077). The conditions noted are these: primary human HUVEC with PBMC; actives raise or lower the signal. The method in brief: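 Human umbilical vein endothelial cells co-cultured with PBMC under LPS stimulation; cell-surface E-selectin measured by ELISA 24 h after dosing. Change in either direction versus DMSO, with SRB total-protein staining in parallel cultures for cytotoxicity.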

Read-out in assay [8]: Interleukin-8 (IL8), CXCL8 (gene 3576)
Briefly: BSK_LPS_IL8: BioMAP Diversity Plus: LPS Assay for Interleukin-8 (IL8) Biomarker Activity (AID 2283078). The settings on record: primary human HUVEC with PBMC; actives raise or lower the signal. The method in brief: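 Human umbilical vein endothelial cells co-cultured with PBMC, LPS-stimulated, exposed to compound for 24 h. IL-8 quantified by ELISA; fitted in both directions against DMSO, with SRB total-protein staining of parallel cultures for cytotoxicity.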

The nature of assay [9]: BSK_LPS_SRB: Viability Assessment in the BioMAP Diversity Plus: LPS Assay (AID 2283079).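 Also: total protein by sulforhodamine B absorbance as a cytotoxicity measure; measured one day after compound addition; fitted in both directions against DMSO so loss or gain of signal counts.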 The settings on record: primary human HUVEC with PBMC. The method in brief:
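Co-culture of human umbilical vein endothelial cells and PBMC, read 24 h after dosing. Total protein by 0.1% SRB staining after 10% TCA fixation, absorbance at 560 nm; bidirectional fit against DMSO.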

Read-out in assay [10]: Interleukin-1 alpha (IL1a), IL1A (gene 3552)
Briefly: BSK_LPS_IL1a: BioMAP Diversity Plus: LPS Assay for Interleukin-1 alpha (IL1a) Biomarker Activity (AID 2283080). The conditions noted are these: primary human HUVEC with PBMC; actives raise or lower the signal. The method in brief: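 Human umbilical vein endothelial cells co-cultured with PBMC and stimulated with LPS; IL-1a measured by ELISA 24 h after dosing. Bidirectional fitting against DMSO; cytotoxicity checked by SRB staining in parallel cultures.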

Read-out in assay [11]: Monocyte Chemoattractant Protein-1 (MCP1), CCL2 (gene 6347)
Kind of assay: BSK_LPS_MCP1: BioMAP Diversity Plus: LPS Assay for Monocyte Chemoattractant Protein-1 (MCP1) Biomarker Activity (AID 2283081). The conditions noted are these: primary human HUVEC with PBMC; actives raise or lower the signal. The method in brief:
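Human umbilical vein endothelial cells co-cultured with PBMC, LPS-stimulated; secreted MCP-1 measured by ELISA 24 h after compound addition. Bidirectional curve fitting against DMSO baseline; SRB total-protein staining in parallel cultures for cytotoxicity.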

Read-out in assay [12]: Macrophage colony-stimulating factor (MCSF), CSF1 (gene 1435)
Kind of assay: BSK_LPS_MCSF: BioMAP Diversity Plus: LPS Assay for Macrophage colony-stimulating factor (MCSF) Biomarker Activity (AID 2283083). The conditions noted are these: primary human HUVEC with PBMC; actives raise or lower the signal. The method in brief:
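HUVEC–PBMC co-culture, M-CSF measured by ELISA 24 h after chemical dosing. Fitted in both directions relative to DMSO as negative control; overt cytotoxicity assessed by SRB total-protein staining in parallel cultures.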

Read-out in assay [13]: Tumor necrosis factor (Homo sapiens) (UniProt P01375)
Briefly: BSK_LPS_TNFa: BioMAP Diversity Plus: LPS Assay for Tumour Necrosis Factor alpha (TNFa) Biomarker Activity (AID 2283085). The conditions noted are these: primary human HUVEC with PBMC; actives raise or lower the signal. The method in brief: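 Cells (umbilical vein endothelium plus peripheral blood mononuclear cells) were dosed with chemical, incubated 24 h, then TNFa was quantified by ELISA; values derive from bidirectional fitting with DMSO as baseline.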

Read-out in a further assay: CD38, CD38 (gene 952)
Briefly: BSK_SAg_CD38: BioMAP Diversity Plus: SAg Assay for CD38 Biomarker Activity (AID 2283087). The conditions noted are these: primary human HUVEC with PBMC; actives raise or lower the signal. The method in brief:
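CD38 quantified by ELISA (fluorescence) in a superantigen-activated endothelial cell–PBMC co-culture at 24 h post-dose. Activity fitted in both directions relative to DMSO; parallel SRB and Alamar Blue cytotoxicity read-outs.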

Read-out in assay [14]: CD40, CD40 (gene 958)
Briefly: BSK_SAg_CD40: BioMAP Diversity Plus: SAg Assay for CD40 Biomarker Activity (AID 2283088). The settings on record: primary human HUVEC with PBMC; actives raise or lower the signal. The method in brief: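 HUVEC plus PBMC co-culture, superantigen-activated, with CD40 read by ELISA 24 h after dosing. Curves fitted in both directions against DMSO. Overt cytotoxicity checked by parallel SRB total-protein staining.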

Read-out in the next assay: CD69, CD69 (gene 969)
Kind of assay: BSK_SAg_CD69: BioMAP Diversity Plus: SAg Assay for CD69 Biomarker Activity (AID 2283089).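 As to AC50: cell surface CD69 protein quantified by ELISA with fluorescence detection.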 The conditions noted are these: primary human HUVEC with PBMC; actives raise or lower the signal. The method in brief: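 ELISA, fluorescence read-out: CD69 on human umbilical vein endothelial cell + PBMC co-culture, 24 h post-dosing. Gain or loss of signal fitted bidirectionally against DMSO baseline.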

Read-out in assay [15]: Tissue Factor, F3 (gene 2152)
Kind of assay: BSK_LPS_TissueFactor: BioMAP Diversity Plus: LPS Assay for Tissue Factor Biomarker Activity (AID 2283084). The settings on record: primary human HUVEC with PBMC; actives raise or lower the signal. The method in brief: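 Human umbilical vein endothelial cells co-cultured with PBMC were dosed with compound. Cell-surface CD142 was measured by ELISA 24 h later. Activity was fitted bidirectionally against DMSO, with SRB total-protein staining in parallel cultures for cytotoxicity.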

Read-out in assay [16]: Vascular cell adhesion molecule 1 (VCAM1), VCAM1 (gene 7412)
Kind of assay: BSK_LPS_VCAM1: BioMAP Diversity Plus: LPS Assay for Vascular cell adhesion molecule 1 (VCAM1) Biomarker Activity (AID 2283086). The settings on record: primary human HUVEC with PBMC; actives raise or lower the signal. The method in brief:
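Cells are dosed in an LPS-stimulated endothelial/mononuclear co-culture and, after 24 h, VCAM-1 is quantified by ELISA. Activity in either direction is fitted relative to the DMSO negative control.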

Read-out in assay [17]: Monocyte Chemoattractant Protein-1 (MCP1), CCL2 (gene 6347)
Kind of assay: BSK_SAg_MCP1: BioMAP Diversity Plus: SAg Assay for Monocyte Chemoattractant Protein-1 (MCP1) Biomarker Activity (AID 2283090). The conditions noted are these: primary human HUVEC with PBMC; actives raise or lower the signal. The method in brief:
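Values derive from bidirectional fitting of ELISA-measured MCP1 against DMSO controls. Readings were taken 24 h after dosing human vascular endothelial cells co-cultured with peripheral blood mononuclear cells under superantigen stimulation.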

Assay [18] is described as follows: BSK_LPS_PGE2: BioMAP Diversity Plus: LPS Assay for Prostaglandin E2 (PGE2) Biomarker Activity (AID 2283082). The conditions noted are these: primary human HUVEC with PBMC; actives raise or lower the signal. The method in brief:
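Compounds were added to the LPS co-culture of endothelium and PBMC, and PGE2 was measured by ELISA after 24 h. Responses in either direction were fitted with DMSO as baseline.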

Activity calls are given as the source filed them. The calls were made as follows: active = hit-call score of the fitted dose curve at least 0.9, where 1 is the maximum; inactive = score below 0.9.

Tumor necrosis factor (Homo sapiens), sequence (P01375 whole entry, looked up): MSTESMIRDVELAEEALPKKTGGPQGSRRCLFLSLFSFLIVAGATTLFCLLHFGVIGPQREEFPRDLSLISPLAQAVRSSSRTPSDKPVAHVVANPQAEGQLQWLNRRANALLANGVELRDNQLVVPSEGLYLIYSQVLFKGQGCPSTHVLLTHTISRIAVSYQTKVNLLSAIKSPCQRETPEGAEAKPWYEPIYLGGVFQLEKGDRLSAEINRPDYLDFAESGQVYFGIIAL
E-selectin (Homo sapiens), sequence (P16581 whole entry, looked up): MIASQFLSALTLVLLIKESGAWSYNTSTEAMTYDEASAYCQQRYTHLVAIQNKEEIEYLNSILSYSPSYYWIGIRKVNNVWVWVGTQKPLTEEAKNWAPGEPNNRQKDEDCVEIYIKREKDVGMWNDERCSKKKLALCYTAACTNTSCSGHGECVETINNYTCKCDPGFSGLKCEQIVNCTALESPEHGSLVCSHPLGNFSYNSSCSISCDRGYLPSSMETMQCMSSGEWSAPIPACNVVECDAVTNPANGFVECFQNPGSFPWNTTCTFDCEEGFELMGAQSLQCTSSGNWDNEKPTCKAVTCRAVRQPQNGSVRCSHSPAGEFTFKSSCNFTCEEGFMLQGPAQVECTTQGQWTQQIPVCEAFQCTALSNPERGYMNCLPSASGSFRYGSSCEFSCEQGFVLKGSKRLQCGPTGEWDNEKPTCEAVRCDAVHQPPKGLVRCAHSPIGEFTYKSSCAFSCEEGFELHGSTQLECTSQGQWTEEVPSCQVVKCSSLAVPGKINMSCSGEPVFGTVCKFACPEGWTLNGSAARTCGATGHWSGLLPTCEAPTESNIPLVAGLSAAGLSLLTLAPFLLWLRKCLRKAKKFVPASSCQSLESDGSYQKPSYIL

Consider `c1cc2c3c(cccc3c1)CC2`, for which the outcome was “inactive” in assay [1]; “inactive” in assay [2]; “inactive” in assay [3]; “inactive” in assay [4]; “inactive” in assay [5]; “inactive” in the assay with CD40, CD40 (gene 958) [6]. In addition, the result in assay [7], in assay [8], in assay [9], in assay [10], in [11] and in [12] was inactive. Moreover, the outcome in assay [13] is “inactive”; with CD38, CD38 (gene 952), “inactive”; with CD40, CD40 (gene 958) [14] it was “inactive”; with CD69, CD69 (gene 969), “inactive”.

On to `O=P1(N(CCCl)CCCl)NCCCO1` (stereo not drawn), for which the outcome in assay [1] is “inactive”; in assay [2] it was “inactive”; in [3] it was “inactive”; in [4], “inactive”; in [5] it was “inactive”; with CD40, CD40 (gene 958) [6] it was “inactive”. Besides, the result in assay [7], in assay [8], in assay [9], in assay [10], in [12] and in assay [15] was inactive. In addition, the outcome in assay [13] is “inactive”; in assay [16], “inactive”; in the assay with CD38, CD38 (gene 952), “inactive”; in the assay with CD40, CD40 (gene 958) [14] it was “inactive”; with CD69, CD69 (gene 969), “inactive”; in assay [17], “inactive”.

On to `N#Cc1cc([N+](=O)[O-])ccc1N`, for which the outcome in [1] was “inactive”; in assay [2] it was “inactive”; in [3], “inactive”; in assay [4], “inactive”; in assay [5] it was “inactive”; with CD40, CD40 (gene 958) [6], “inactive”. In addition, the outcome in assay [7], in assay [8], in assay [9], in [10], in assay [18] and in [12] was inactive. Besides, the outcome in [15] was “inactive”; in assay [13] it was “inactive”; with CD38, CD38 (gene 952) it was “inactive”; with CD40, CD40 (gene 958) [14], “inactive”; with CD69, CD69 (gene 969) it was “inactive”.

Turning to `C=CC(=O)OCC(CC)(COC(=O)C=C)COC(=O)C=C`, the AC50 (as a rule, the concentration at which the activity in the assay is half-maximal) in assay [1] was 5380 nM (active); in [2], 2370 nM (active); in assay [3], 2350 nM (active); in assay [4] it was 2340 nM (active); in [5] it was 3110 nM (active); with CD40, CD40 (gene 958) [6], 1350 nM (active). Further, the AC50 in assay [7] is 2930 nM (active); in assay [9] it was 2430 nM (active); in [10], 1460 nM (active); in [15] it was 2290 nM (active); in the assay with CD38, CD38 (gene 952) it was 1780 nM (active); in the assay with CD40, CD40 (gene 958) [14] it was 2120 nM (active). The AC50 with CD69, CD69 (gene 969) was 2300 nM (active); in [17], 2600 nM (active). The outcome in [8], in assay [18] and in [13] was inactive.

For the origin of these results see PubChem BioAssay (EPA / NIEHS).
